For orientation: inhibition means the change of the read-out against control, counted positive when it falls.

Hit rate of the full screen: of about 330,000 compounds, about 230 (0.07%) were called active. This is one part of a sample in which actives are shown more often than they occur. Values without a mark were called inactive.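 Rule for the calls: active = more than half of a compound's replicate wells show inhibition beyond 50%, single wells judged on their own value; inconclusive = some, but no more than half, of replicates pass 50% inhibition; inactive = no replicate passes 50% inhibition.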

This assay deals with Lysine-specific demethylase 4C (Homo sapiens) (UniProt Q9H3R0). Briefly: JMJD2C H3K9me3 demethylation blockers – biochemical, fluorescence, DELFIA europium, primary screen (AID 2099).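 Note: signal counts dimethyl H3K9 product captured on neutravidin plate; 0% = median of DMSO wells and 100% = 0.3 times that DMSO median.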 As to conditions: GST-JMJD2C(1-420) H3K9me3 demethylation, at 2.35 µM, hits give high values.
Chain of Lysine-specific demethylase 4C (Homo sapiens) (Q9H3R0 1-420 limits assumed): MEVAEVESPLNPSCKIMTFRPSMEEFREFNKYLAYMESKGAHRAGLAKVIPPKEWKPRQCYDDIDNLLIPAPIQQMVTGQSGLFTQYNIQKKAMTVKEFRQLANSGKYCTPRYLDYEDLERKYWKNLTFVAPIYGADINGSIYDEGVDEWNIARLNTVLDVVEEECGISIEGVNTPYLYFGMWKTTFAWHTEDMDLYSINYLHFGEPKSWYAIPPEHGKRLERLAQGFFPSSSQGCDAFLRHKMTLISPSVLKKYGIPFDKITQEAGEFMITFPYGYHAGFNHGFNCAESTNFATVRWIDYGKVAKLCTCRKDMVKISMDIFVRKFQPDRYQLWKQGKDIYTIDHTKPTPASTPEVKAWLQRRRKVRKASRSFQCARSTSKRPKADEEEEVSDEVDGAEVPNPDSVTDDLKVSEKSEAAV
In the case of `CC(C)(C)NC(=O)NC(=O)CN1CCC(Cc2ccccc2)CC1`, the inhibition is -22.7%.
Consider `N#CCc1c(C#N)c(N)nc(N2CCCC2)c1C#N`, for which the inhibition is 1.17%.
Take `Cc1ccccc1-c1cc(C(=O)NCC2CC2)n(CC2CC(c3cccnc3)=NO2)n1` (stereo unspecified): the inhibition is -1.99%.
With `CCc1nc2cccnc2n1-c1ccc(C(=O)O)cc1` the figure was 3.28%.
With `CCc1ccc(-c2nnn(Cc3nc4ccccc4s3)n2)cc1` the figure was 51.2%; with `CCCC(=O)N1CCC(CCC(=O)NC2CC2)CC1`, 33.1%; with `CC1=C(C(=O)N(C)C)C(c2ccccc2OC(F)F)NC(=O)N1` (stereo unspecified), 6.88%.
The figure for `COc1cc(OC)cc(-c2nnc(N(C)C(=O)c3ccncc3)s2)c1` is -7.55%; for `COc1ccc(NS(=O)(=O)c2ccc(N3CCN(CCO)CC3)c([N+](=O)[O-])c2)cc1` it is 1.9%; for `O=C(CN1CCCCCC1)Nc1ccc(Br)cc1Br` it is 7.23%.
Regarding `CN1CCN(S(=O)(=O)c2cccc(C(=O)Nc3cccc(S(N)(=O)=O)c3)c2)CC1`, the inhibition was -5.59%.
With `Cc1noc(NS(=O)(=O)c2ccc(N3CC(O)=C(c4ccccc4)C3=N)cc2)c1C` the figure was -10.1%; with `COc1cc2nc(CN(C)Cc3ccc(F)cc3)[nH]c(=O)c2cc1OC`, -7.12%; with `CCC(C)(C(=O)NC1CCCCC1)N(C)C(=O)c1ccc2c(c1)OCO2` (stereo unspecified), 10.3%.
The figure for `CC(C)C[C@H](NC(=O)C1CCC(CNC(=O)[C@@H]2CCCN2C(=O)OC(C)(C)C)CC1)C(=O)O` (stereo partly specified) is 0.085%.
Regarding `Cc1ccc(C2=NN(C)c3nc4ccccc4n3C2)cc1`, the inhibition was 4.06%.
With `O=C(NCc1ccccc1Cl)NC(=O)c1csc([N+](=O)[O-])c1` the figure was -1.75%.
The figure for `O=c1c2sccc2nc(SCc2cc(=O)n3ccccc3n2)n1-c1ccc(Br)cc1` is -3.21%; for `CC(=O)Nc1ccc(Nc2ncnc3c2nnn3Cc2ccccc2Cl)cc1` it is 1.4%; for `CCCC(=O)N1CCN(c2nnc(-c3ccc(C)cc3)c3ccccc23)CC1` it is -13.5%.
As to `CC(C)CN(C(=O)Cn1c(=O)cnc2ccccc21)C1CCS(=O)(=O)C1` (stereo unspecified), the inhibition was 2.23%.
With `CC(C)n1c(=S)[nH]c2cc(C(F)(F)F)ccc21` the figure was 9.24%; with `Cc1ccccc1NC(=O)N1CCCC1C(=O)NCc1ccccc1` (stereo unspecified), 5.47%; with `CN(CC1CCCO1)S(=O)(=O)c1ccc(C(=O)Nc2ccc([N+](=O)[O-])cc2)cc1` (stereo unspecified), -19.5%.
The figure for `Cc1ccc2nc(C)c3c(c2c1)N(c1ccccc1)CC3` is 0.549%.
With `CCCCN(CCCC)CCNC(=O)CN1C(=O)COc2ccc(S(=O)(=O)N3CCOCC3)cc21` the figure was -8.15%.
On to `COc1ccc(C)cc1NC(=O)CCCN1C(=O)NC(C)(C)C1=O`, for which the inhibition is -6.72%.
With `Cc1nnc(SC(C(=O)c2ccccc2)c2ccccc2)[nH]c1=O` (stereo unspecified) the figure was -3.86%.
With `Cc1[nH]c(C)c(S(=O)(=O)N2CCN(c3cccc(C(F)(F)F)c3)CC2)c1C(=O)N1CCCCC1`, the inhibition is 30%.
With `CCCCc1ccc(S(N)(=O)=O)cc1` the figure was 1.85%; with `O=C(NCc1ccccn1)c1cnc2sccn2c1=O`, -1.24%.
In the case of `Cc1ccsc1/C=N/n1c(=S)[nH]nc(C)c1=O`, the inhibition was -1.06%.
The figure for `CCOC(=O)C1=C(COC(=O)[C@H](C)NS(=O)(=O)c2ccccc2F)NC(=O)NC1C` (stereo partly specified) is 0.99%.
With `CCc1ccc(N2CC(C(=O)N3CCCCCC3)CC2=O)cc1` (stereo unspecified) the figure was 1.98%; with `Cc1ccnc(NC(=O)CCNS(=O)(=O)c2ccc(C)c(C)c2)c1`, 7.52%; with `O=C(N=C1SC2CS(=O)(=O)CC2N1c1ccccc1)c1ccccc1` (stereo unspecified), 1.92%.
`O=C(N1CCCCC1)N1CCN(C(=O)N2CCCCC2)CC1`: the inhibition was -0.997%.
With `O=C1Nc2cc(Cl)c(Cl)cc2N(O)N1c1ccccc1Cl` the figure was -2.09%.
With `C=CCn1cc(Cl)cc(C(=O)Nc2ccccc2)c1=O` the figure was 3.59%; with `COC(C[C@@H](O)[C@H](C)[C@H](O)COCc1ccccc1)OC`, 13.4%; with `COc1cccc(CN(C)C(=O)CC23CC4CC(CC(C4)C2)C3)c1OC`, 8.93%.
With `Cc1cc(=O)n2nc(N3CCC(C(=O)Nc4c(F)c(F)c(F)c(F)c4F)CC3)sc2n1` the figure was 1.58%.
With `CN(C(=O)CSc1cccc[n+]1[O-])C1CCCCC1`, the inhibition is -11.4%.
Take `COC(=O)c1c(NC(=O)CN(c2ccc(C)c(C)c2)S(C)(=O)=O)sc2c1CCCC2`: the inhibition was 5.54%.
The figure for `COc1ccc(-c2noc(CCCC(=O)NC3CCCC3)n2)cc1OC` is 0.509%.
The figure for `CCOc1ccc(-c2noc(CCC(=O)NC3CCCC3)n2)cc1OC` is 7.26%; for `O=C1c2ccccc2C(=O)N1CCOc1ccc(F)cc1` it is -6.36%.
As for `O=C(NCCNc1ccc([N+](=O)[O-])cc1)c1cccc2c(Br)cccc12`, the inhibition was 7.15%.
With `COc1ccccc1CNC(=O)COC(=O)c1cccs1` the figure was -6.88%; with `COc1ccc(CNC(=O)C(=O)N2CCC3(CC2)OCCN3S(=O)(=O)c2ccc(C)cc2)cc1`, 28.1%; with `O=C(CSc1nc(=O)n2ccccc2n1)Nc1ccc2c(c1)OCCO2`, -1.16%.
The figure for `COc1ccccc1NC1=NC(c2ccc(Cl)cc2)N=C(N)N1` (stereo unspecified) is 0.933%; for `CCC(CO)Oc1cc(NCc2ccccc2)c2ncn(C3CCCC3)c2c1` (stereo unspecified) it is -1.07%; for `CCOc1ccc(-n2c(N)c(C(=O)NCC3CCCO3)sc2=S)cc1` (stereo unspecified) it is -1.83%.
With `O=C(CCCOc1ccccc1)NCc1ccco1`, the inhibition was 8.15%.
Regarding `OCCC1CN(Cc2ccc3nsnc3c2)CCN1C1CCCC1` (stereo unspecified), the inhibition is -2.72%.
With `C/C(=N\NC(=O)COc1ccc(C)cc1[N+](=O)[O-])c1ccc2c(c1)OCCO2` the figure was 9.39%; with `O=C(/C=C/c1cccs1)c1cc(Cl)ccc1OC(=O)N1CCOCC1`, 98.5%.
On to `OC(COc1ccc(CN2CCSCC2)cc1)CN1CCCCC1` (stereo unspecified), for which the inhibition is 6.13%.
In the case of `CC(C)Cn1c(N2CCN(C(=O)/C=C/c3ccccc3)CC2)nc2ccccc21`, the inhibition was 12%.
As to `CCOc1ccc(N(C)Cc2cc(=O)oc3ccc(OC)cc23)cc1`, the inhibition was -5.29%.
As for `CCc1cc2c(=O)n(-c3ccccc3)c(SCC(=O)O)nc2s1`, the inhibition was -0.0126%.
With `CC(C)CCN1CCN(Cc2cn[nH]c2C2CCCCC2)CC1CCO` (stereo unspecified) the figure was -11.2%; with `Nc1nc(SCC(=O)Nc2cc(C(F)(F)F)ccc2Cl)[nH]c(=O)c1NC(=O)c1ccco1`, 6.68%.
Take `CCN1C(=O)C(=O)N(CC(=O)Nc2cc(C)ccc2C)C1=O`: the inhibition is 8.4%.
For `Cc1cc(NC(=O)CCC(=O)N(Cc2ccccc2)C(C(=O)NC2CCCC2)c2ccc(C)o2)no1` (stereo unspecified), the inhibition is -25.8%.
Regarding `Cc1cc(C)n(CCNC(=O)CC2C(=O)NCCN2Cc2ccc(C)o2)n1` (stereo unspecified), the inhibition was -19.8%.
For the compound `CC(=O)NCCc1ccc(S(=O)(=O)Nc2ccc(C)c(S(=O)(=O)N3CCOCC3)c2)cc1`, the inhibition was -18.7%.
The figure for `CCCCn1c(N)c(N(CCOC)C(=O)c2cccc(S(=O)(=O)N(C)c3ccccc3)c2)c(=O)[nH]c1=O` is -2.28%; for `COC(=O)c1cc(C(=O)NC(C)C2CC3CCC2C3)cc([N+](=O)[O-])c1` (stereo unspecified) it is -12.5%.
The figure for `COc1cccc(NCCC(=O)c2cccc([N+](=O)[O-])c2)c1` is 4.3%; for `CN1C(=O)c2ccccc2C(C(=O)NCCCN2CCCC2)C1c1c[nH]c2ccccc12` (stereo unspecified) it is -5.55%; for `CC1CC(C)(C)CC2(C1)NC(=O)N(CC(=O)Nc1nccs1)C2=O` (stereo unspecified) it is 12%.
For the compound `COc1cc(CNCc2ccc3c(c2)OCO3)c([N+](=O)[O-])cc1OC`, the inhibition is 1.62%.
In the case of `Cc1ccc(NC(=O)Cn2cnc3c(OCc4ccccc4)ncnc32)cc1C`, the inhibition is 3.36%.
As to `COc1ccc(NC(=O)CN(C)C(=O)c2cccc(S(=O)(=O)N3CCN(c4ccccc4)CC3)c2)cc1`, the inhibition was 38.9%.
`CCOC(=O)c1sc(-c2cccc([N+](=O)[O-])c2)cc1N`: the inhibition was 0.615%.
The figure for `Cc1cc(C)c(S(=O)(=O)N2CCOCC2)cc1C` is 8.81%.
The figure for `CCN(C(=O)CSc1ncnc2sccc12)c1c(N)n(Cc2ccccc2)c(=O)[nH]c1=O` is -1.94%.
With `Cc1nn(Cc2ccc(F)cc2)c(C)c1NC(=O)c1noc2c1CCc1ccccc1-2` the figure was -8.11%; with `CN(C)c1nc(N)nc(CSc2nnnn2-c2cccc3ccccc23)n1`, -13.8%.
For `CCOc1ncccc1C(=O)OCC(=O)Nc1cccc(S(=O)(=O)N2CCCCCC2)c1`, the inhibition was 3.84%.
With `COc1cccc(NC(=O)CN(C)CC(=O)c2c(N)n(Cc3ccccc3)c(=O)n(C)c2=O)c1`, the inhibition is -0.288%.
As for `COc1ccc(CC(NC(C)=O)C(=O)N2CCN(C(=O)Nc3cccc(Cl)c3)CC2)cc1OC` (stereo unspecified), the inhibition was 3.8%.
`C=CCc1cc(S(=O)(=O)c2ccc(O)c(CC=C)c2)ccc1O`: the inhibition was 11.5%.
As for `Cc1nc2nc(SCC(=O)Nc3cccc(F)c3)[nH]c2cc1Br`, the inhibition was 6.95%.
The figure for `Cc1ccc(NS(=O)(=O)c2ccc(F)cc2)nc1` is -1.74%; for `CCCCn1c(N)c(N(CC(C)C)C(=O)c2ccc(-n3c(C)ccc3C)cc2)c(=O)[nH]c1=O` it is -11.1%; for `COc1cc(NC(=O)c2ccccc2)c(OC)cc1NC(=O)Cc1ccccc1` it is 0.759%.
For the compound `N#Cc1c(/N=C/N2CCCC2)oc(-c2ccccc2)c1-c1ccccc1`, the inhibition is -7.68%.
With `CCCCCOC(=O)C1=C(C)Nc2nnnn2C1c1ccc(OC)c(OC)c1OC` (stereo unspecified) the figure was -7.05%.

For the origin of these results see PubChem BioAssay AID2099 (Broad Institute, 2009).
